Laboratory results as given in publication PMC4336329 (PLoS ONE, 2015).
The whole screen tested about 310,000 compounds, of which about 14,000 (4.5%) showed an effect of 50% or more. Effects have a minus sign here. Many of the other results were omitted from the sample, so strong results are more common in it than they were.

target: human ether-à-go-go-related gene (hERG) potassium channel (human, UniProt Q12809); assay: primary screen, population patch clamp on CHO cells stably expressing hERG; higher = less effect of the substance
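Note: peak tail current of the secondary pulse compared with the same well before compound.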

Sequence of human ether-à-go-go-related gene (hERG) potassium channel (Q12809 whole entry, looked up): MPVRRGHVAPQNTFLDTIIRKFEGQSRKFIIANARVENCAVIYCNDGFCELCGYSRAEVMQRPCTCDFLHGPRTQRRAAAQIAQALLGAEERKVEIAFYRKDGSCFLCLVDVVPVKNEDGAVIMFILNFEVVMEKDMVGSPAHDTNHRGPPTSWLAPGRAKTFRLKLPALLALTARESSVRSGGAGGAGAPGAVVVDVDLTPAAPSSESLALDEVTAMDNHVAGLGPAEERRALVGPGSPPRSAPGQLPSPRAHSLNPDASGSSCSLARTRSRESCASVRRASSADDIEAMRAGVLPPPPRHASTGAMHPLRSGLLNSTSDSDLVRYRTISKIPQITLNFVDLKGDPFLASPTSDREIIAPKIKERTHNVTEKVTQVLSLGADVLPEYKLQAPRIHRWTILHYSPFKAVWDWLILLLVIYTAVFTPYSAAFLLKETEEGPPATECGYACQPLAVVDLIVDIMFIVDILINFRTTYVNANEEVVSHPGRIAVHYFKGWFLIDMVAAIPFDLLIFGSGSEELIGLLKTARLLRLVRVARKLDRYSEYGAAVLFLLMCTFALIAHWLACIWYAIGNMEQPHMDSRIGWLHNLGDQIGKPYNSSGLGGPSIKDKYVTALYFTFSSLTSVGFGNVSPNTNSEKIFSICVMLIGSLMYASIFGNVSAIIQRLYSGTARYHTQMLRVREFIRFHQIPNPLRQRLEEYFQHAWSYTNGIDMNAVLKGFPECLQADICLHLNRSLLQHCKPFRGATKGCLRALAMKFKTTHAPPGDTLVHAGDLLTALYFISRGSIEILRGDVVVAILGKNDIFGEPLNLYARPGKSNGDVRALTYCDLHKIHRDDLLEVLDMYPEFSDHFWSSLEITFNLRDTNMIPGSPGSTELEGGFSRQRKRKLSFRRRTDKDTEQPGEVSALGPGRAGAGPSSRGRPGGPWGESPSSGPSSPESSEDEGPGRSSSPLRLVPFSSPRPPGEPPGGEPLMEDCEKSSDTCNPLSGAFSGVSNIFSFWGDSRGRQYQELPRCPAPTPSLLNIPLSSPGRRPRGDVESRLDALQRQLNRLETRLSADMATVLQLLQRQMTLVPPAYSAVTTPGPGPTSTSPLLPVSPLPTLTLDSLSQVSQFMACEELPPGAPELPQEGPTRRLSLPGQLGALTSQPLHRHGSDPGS

SMILES | hERG current change (%, negative = inhibition) at 10uM
CCCCOC(=O)NC1(C)CCS(=O)(=O)C1 (stereo not drawn) | 27.1%
COc1cc(C(C)=O)ccc1OCC(O)Cn1nc(C)c(Br)c1C (stereo not drawn) | -7%
CN(C)CCN(C(=O)c1ccc2c(c1)CCCC2)c1nc2cc3c(cc2s1)OCCO3.Cl | 5.76%
CC(CCc1ccccc1)NC(=O)COC(=O)CC1CC2CCC1C2 (stereo not drawn) | -6.07%
O=C(N/C(=C\c1ccc([N+](=O)[O-])cc1)C(=O)N1CCOCC1)c1ccco1 | -69.2%
COc1ccccc1CNC(=O)CCCOc1cc(=O)n(C)c2ccccc12 | 4.57%
CN1CCN(C(=O)CSc2nc(-c3ccco3)cc(C(F)(F)F)n2)CC1 | 15.3%
Cn1c(N2CCN(C(=O)NC34CC5CC(CC(C5)C3)C4)CC2)nc2ccccc21 | 23.2%
CCn1c(=O)n(CC)c2cc(NS(=O)(=O)c3ccccc3)ccc21 | -68.7%
COCCN(CCOC)C(=O)c1cc2sc3ccccc3c2s1 | -70.6%
CCOc1ccc(OCCN2CCCCC2)cc1.O=C(O)C(=O)O | -21.7%
CN(C(=O)COC(=O)c1cc(-c2ccccc2Cl)nc2ccccc12)C1CCS(=O)(=O)C1 (stereo not drawn) | -30.9%
O=C(NCc1cccnc1)Nc1cccc(F)c1 | 7.53%
COc1ccc2c(c1)c1ccccc1n2C | 11%
COc1ccc(CCN(C)CC(=O)Nc2c(C)cc(C)cc2C)cc1OC.Cl | 4.26%
CCCCOc1ccccc1C1NC(=O)NC(C)=C1C(=O)OCCOCC (stereo not drawn) | -8.27%
O=C(Nc1ccccc1N1CCCC1)c1cc(Cl)ccc1Cl | -2.72%
CCCc1cc(N2CCCC(C(=O)NCc3ccc4c(c3)OCO4)C2)n2ncnc2n1 (stereo not drawn) | -78.4%
CN(C)CCOc1ccccc1Cc1ccccc1.O=C(O)CC(O)(CC(=O)O)C(=O)O | -61.9%
Cc1cccn2c(=O)c(/C=C(\C#N)S(=O)(=O)c3ccccc3)c(N3CCN(Cc4ccccc4)CC3)nc12 | -4.68%
CS(=O)(=O)Nc1ccc(S(=O)(=O)N2CCCC2)cc1 | 8.49%

SMILES | hERG current change (%, negative = inhibition) at 10uM
COC(=O)c1c(NC(=O)C(C)(C)C)sc2c1CCN(Cc1ccccc1)C2.Cl | -34.7%
Cc1ccccc1C(=O)Nc1cc(S(=O)(=O)N2CCCCC2)ccc1N1CCN(C)CC1 | -37.4%
CC(C)(C)C(=O)N1CCC(O)(CS(=O)(=O)c2ccc(Cl)c(Cl)c2)CC1 | -5.3%
O=C(NCCCn1ccnc1)/C(=C\c1cccs1)NC(=O)c1ccco1 | -45.1%
C#Cc1ccc(CN2CCC(Oc3ccc(C(=O)NCc4ccccn4)cc3)CC2)cc1 | -25%
CCC1CCCCN1C(=O)CCS(=O)(=O)c1ccccc1 (stereo not drawn) | 13.7%
COc1cccc(CN(C(=O)Cn2nnc(-c3ccccc3F)n2)C(C(=O)NC(C)(C)C)c2ccncc2)c1 (stereo not drawn) | -18.7%
CCCC(C)(C)NC(=O)CCCCC(=O)NC(C)(C)CCC | -9.49%
Cc1nonc1NC(=O)CSc1nc(CCC2CCCC2)nc2ccccc12 | 3.64%
Cc1ccc(NC(=S)N2CCC(NC(=O)c3cccc(F)c3)CC2)cc1 | -24.9%
COc1cccc(CN2C(=O)C(C)N(C(=O)c3ccccc3)c3ccccc32)c1 (stereo not drawn) | -5.44%
Cc1cnc(C)c(N2CCN(Cc3cn(C)nc3-c3cccc(Cl)c3)CC2)n1 | -49.6%
COc1ccc(N2CCN(C(=O)C3CCN(C(=O)c4cccc(Cl)c4)CC3)CC2)cc1 | -29.8%
CC(C(=O)N(C)CC(=O)Nc1ccccc1C(F)(F)F)N1C(=O)c2ccccc2C1=O (stereo not drawn) | -10.7%
COc1ccc(C(=O)Nc2cc(C(=O)O)cc(C(=O)O)c2)cc1Cl | 19.5%
COc1ccc(S(=O)(=O)NCc2ccco2)cc1-c1nnc2c3ccccc3c(C)nn12 | -50.3%
CC(C)C(=O)Nc1ccc(Sc2ccc(F)cc2)cc1 | -3.48%
COc1ccccc1CC(=O)N1CCC(CCC(=O)NC2CC2)CC1 | 13.8%
CC1(C)Cc2c(C#N)c(N3CCN(C(=O)c4ccco4)CC3)nc(-c3ccco3)c2CS1 | -21.6%
Cc1ccc(CNS(=O)(=O)c2cc3c(cc2C)NC(=O)CO3)cc1 | -39.8%
Cl.Clc1ccc(COc2ccccc2CNCc2cccnc2)cc1 | -31.1%

SMILES | hERG current change (%, negative = inhibition) at 10uM
O=C(NCc1ccco1)c1csc(Nc2ccccc2Cl)n1 | -63.1%
Cc1ccc(-n2ncc3c(SCC(=O)Nc4cc(C)on4)ncnc32)c(C)c1 | 17.9%
Br.COc1ccc(C2=Nn3c(C)nnc3SC2)cc1 | 0.091%
COc1cccc(CC2(CO)CCCN(Cc3cc(F)ccc3-n3cccn3)C2)c1 (stereo not drawn) | -77.3%
CCCCCCn1c(CN2CCN(CCO)CC2)nc2c1c(=O)n(C)c(=O)n2C | -38.3%
Cn1c(=O)c2c(nc(CN3CCN(c4ccc(F)cc4)CC3)n2Cc2ccccc2F)n(C)c1=O | -6.93%
C=CCn1c(SCC(=O)Nc2ccc(N3CCOCC3)cc2)nc2ccccc2c1=O | 3.75%
Cc1[nH][nH]c(=O)c1C(c1ccc(O)c([N+](=O)[O-])c1)c1c(C)[nH][nH]c1=O | 18.8%
O=S(=O)(O)c1ccc(N=NNc2ccc(Br)cc2)cc1 | 30.7%
CCOc1ccc(Nc2nc(N)nc(CN(C)C3CCCCC3)n2)cc1 | -71.5%
Cc1ccc(Sc2ncnc3onc(C)c23)cc1 | 4.79%
Cc1cccc(NC(=O)Nc2cc(C)on2)c1 | 9.14%
O=C(NN1C(=O)c2ccccc2NC1c1ccc([N+](=O)[O-])o1)c1ccc(Br)cc1 (stereo not drawn) | -72.7%
COc1cccc(C(=O)NC23CC4CC(CC(C4)C2)C3)c1 | 2.17%
OC(COc1ccccc1)CN1CCN(C(c2ccccc2)c2ccccc2)CC1 (stereo not drawn) | -69.6%
CN(C)CCCN(C(=O)COc1ccc(Cl)cc1)c1nc2c(F)cccc2s1.Cl | -67.1%
CN(C)CCN(C(=O)c1cccc(N2C(=O)CCC2=O)c1)c1nc2ccc(Br)cc2s1.Cl | -48.7%
Cc1ccc2c(c1)nnn2C1CCN(C(=O)C23CC4CC(CC(C4)C2)C3)CC1 | 1.11%
Cc1cc2nc(CCN3CCOCC3)n(S(=O)(=O)c3ccc(C(C)(C)C)cc3)c2cc1C | -3.7%
O=C(Cn1c(=O)n(Cc2ccco2)c(=O)c2c3c(sc21)CCCCC3)Nc1ccccc1 | 6.54%
CCN(CC)CCCNC(=O)c1cc(-c2ccc(Cl)cc2)on1 | -63.4%

SMILES | hERG current change (%, negative = inhibition) at 10uM
CC1(/[N+]([O-])=C\c2ccccc2F)CCCCC1=O (stereo not drawn) | 8.53%
N#Cc1cc2c(nc1SCC(=O)Nc1sc3c(c1C#N)CCC3)CCCC2 | 4.92%
CC(/C=N/NC(=O)c1ccccc1F)=C\c1ccccc1 | 12.7%
Brc1nnc2n1-c1ccccc1Sc1ccccc1-2 | -71.8%
O=C(CSc1nnc(NC(=O)c2ccccc2C(=O)O)s1)Nc1ccccc1Cl | 24%
CCSC1=NCCN1C(=O)c1c(-c2ccccc2Cl)noc1C | -20.6%
Cc1ccc(C(=O)NC2CCN(Cc3ccccc3)CC2)cc1S(=O)(=O)N1CCOCC1 | -30.2%
Cn1c(=O)n(C)c2cc([N+](=O)[O-])c(N3CCN(C(=O)c4ccccc4Br)CC3)cc21 | -70.6%
Cc1ccccc1-c1nnc(CS(=O)(=O)c2ccccc2)o1 | -19.2%
C=Cc1ccc2c(c1)N(C)C(=C)S2.I | 19.7%
O=C(c1ccc(Cn2cc(Cl)cn2)cc1)N1CCN(c2ccccc2)CC1 | -58.4%
CCOC(=O)COn1c2c(c3c4no[n+]([O-])c4ccc31)CCCC2 | 3.89%
CCOc1ccccc1-c1nnc(CS(=O)(=O)c2ccccc2)o1 | -52.5%
CCN(CC)C(=O)Cn1cc(C(=O)C(=O)N2CCN(c3ccccc3)CC2)c2ccccc21 | -0.908%
O=C(NCCN1CCCC1=O)C1CCC(=O)N(CCc2cccc(F)c2)C1 (stereo not drawn) | 9.49%
CCN(C(=O)CSc1ccc2ccccc2n1)C1CCS(=O)(=O)C1 (stereo not drawn) | -7.61%
O=[N+]([O-])c1ccc(-n2nnnc2-c2ccccc2)c([N+](=O)[O-])c1 | 6.9%
Cc1ccc(CSc2nnc3ccc(-c4ccncc4)nn23)cc1 | -42.4%
COC(=O)C1CN(C(=O)COc2ccc(Cl)cc2Cl)c2ccccc2O1 (stereo not drawn) | -2.51%
COc1ccc(Nc2nnc(SCc3cn4c(C)cccc4n3)s2)cc1 | -52.2%
CCCNC(=O)C1(CC2CC(c3ccccc3)=NO2)CCN(C(=O)C2CCCC2)CC1 (stereo not drawn) | -41.8%
